Measured values reported in PubChem BioAssay (NCATS).
Results filed as inconclusive are left out. The source made the active and inactive calls. Unless noted, calls come from the whole dose curve; as a rule, active = well fitted curve in the direction sought with a large enough effect; inconclusive = small, poorly fitted or top-dose-only effect, or another doubt; inactive = no such curve, though single readings can be large; an effect the other way counts as inactive or inconclusive.

How the values were obtained:
[1] = target: T1, Tyrosine-protein phosphatase non-receptor type substrate 1 (Homo sapiens) + Leukocyte surface antigen CD47 (Homo sapiens) (UniProt P78324+Q08722); assay: CD47-SIRPalpha protein protein interaction - LANCE assay qHTS validation (AID 1347057; active = well fitted curve in the direction sought with a large enough effect in the signal ratio, with a control signal flat, not every such curve was filed as active; the % refers to the signal ratio; note: 0% is about no effect)
T1 sequence (P78324 whole entry, looked up): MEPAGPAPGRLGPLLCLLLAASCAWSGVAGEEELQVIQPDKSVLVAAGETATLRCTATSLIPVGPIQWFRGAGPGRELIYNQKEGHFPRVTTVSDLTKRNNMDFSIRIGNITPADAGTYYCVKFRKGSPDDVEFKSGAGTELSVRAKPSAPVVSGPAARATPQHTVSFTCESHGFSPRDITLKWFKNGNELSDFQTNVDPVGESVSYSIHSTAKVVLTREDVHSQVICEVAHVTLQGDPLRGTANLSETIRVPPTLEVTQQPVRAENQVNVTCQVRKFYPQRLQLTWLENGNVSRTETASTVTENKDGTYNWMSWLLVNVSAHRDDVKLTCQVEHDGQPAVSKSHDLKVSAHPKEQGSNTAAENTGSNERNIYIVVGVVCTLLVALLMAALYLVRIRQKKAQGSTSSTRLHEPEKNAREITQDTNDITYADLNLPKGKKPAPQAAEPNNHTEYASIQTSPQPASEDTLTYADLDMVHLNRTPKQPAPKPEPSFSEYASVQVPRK
T1 sequence (Q08722 whole entry, looked up): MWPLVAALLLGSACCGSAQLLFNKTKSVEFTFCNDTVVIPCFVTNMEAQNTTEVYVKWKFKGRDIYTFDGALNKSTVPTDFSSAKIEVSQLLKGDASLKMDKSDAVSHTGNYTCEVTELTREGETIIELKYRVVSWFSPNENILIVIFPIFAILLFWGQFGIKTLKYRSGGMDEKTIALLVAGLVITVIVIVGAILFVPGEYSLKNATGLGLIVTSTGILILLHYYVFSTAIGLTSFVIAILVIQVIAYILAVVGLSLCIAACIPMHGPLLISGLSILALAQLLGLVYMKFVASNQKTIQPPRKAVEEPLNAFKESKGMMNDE
Summary of the method: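 First, His-tagged CD47 and Eu-labelled anti-His antibody met the compound for 30 min; next, site-specifically biotinylated SIRPalpha was added for 30 min; finally streptavidin-APC was added before reading the TR-FRET ratio.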

[2] = target: T1, Tyrosine-protein phosphatase non-receptor type substrate 1 (Homo sapiens) + Leukocyte surface antigen CD47 (Homo sapiens); assay: CD47-SIRPalpha protein protein interaction - HTRF assay qHTS validation (AID 1347058; active = well fitted curve in the direction sought with a large enough effect in the signal ratio, not every such curve was filed as active; the % refers to the signal ratio;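 note: recombinant soluble extracellular CD47 with His tag and biotinylated SIRPalpha domains; 0% is about no effect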)
Summary of the method: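 TR-FRET read (Ch1/Ch2 ratio) of soluble extracellular CD47 and Avi-biotinylated SIRPalpha domains in PBS pH 7.4 with 0.05% IGEPAL; 7-point compound titration. Sequential 30 min room-temperature steps; non-biotinylated SIRPalpha as control inhibitor.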

[3] = target: T1, Tyrosine-protein phosphatase non-receptor type substrate 1 (Homo sapiens) + Leukocyte surface antigen CD47 (Homo sapiens); assay: CD47-SIRPalpha protein protein interaction - Alpha assay qHTS validation (AID 1347059);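 note: bead proximity luminescence from CD47 binding SIRPalpha after compound preincubation with SIRPalpha; % is set by controls: 0 for no effect and ±100 for the full control effect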
Summary of the method: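 Binding is measured by AlphaScreen proximity: Ni-NTA acceptor beads capture His-CD47, streptavidin donor beads capture biotin-SIRPalpha. Each of three additions (SIRPalpha with compound, CD47, beads) incubates 30 min at room temperature protected from light.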

[4] = target: Parathyroid hormone/parathyroid hormone-related peptide receptor (Homo sapiens) (UniProt Q03431); assay: qHTS for PTHR1 Agonists: Optimization Screen against the NCGC LOPAC library (AID 1347079);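 note: GloSensor cAMP luminescence in HEK-293 GP2 cells expressing human PTHR1 with IBMX; 0% is about no effect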
Parathyroid hormone/parathyroid hormone-related peptide receptor (Homo sapiens), sequence (Q03431 whole entry, looked up): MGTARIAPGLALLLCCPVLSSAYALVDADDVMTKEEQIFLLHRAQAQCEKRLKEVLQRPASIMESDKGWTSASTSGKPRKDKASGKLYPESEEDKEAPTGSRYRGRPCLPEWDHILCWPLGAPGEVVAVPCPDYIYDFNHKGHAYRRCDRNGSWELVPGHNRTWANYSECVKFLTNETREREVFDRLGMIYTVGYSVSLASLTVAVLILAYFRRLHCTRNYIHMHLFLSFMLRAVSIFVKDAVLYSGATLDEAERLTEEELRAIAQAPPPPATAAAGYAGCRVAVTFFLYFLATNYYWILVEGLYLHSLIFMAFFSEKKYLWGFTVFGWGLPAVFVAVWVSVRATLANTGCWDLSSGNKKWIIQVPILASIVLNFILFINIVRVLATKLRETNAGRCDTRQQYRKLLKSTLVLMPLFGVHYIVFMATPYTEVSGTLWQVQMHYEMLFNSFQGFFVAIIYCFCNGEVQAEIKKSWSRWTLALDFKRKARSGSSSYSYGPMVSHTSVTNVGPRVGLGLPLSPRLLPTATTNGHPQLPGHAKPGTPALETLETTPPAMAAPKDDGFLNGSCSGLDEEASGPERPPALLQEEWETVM
Summary of the method: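 Agonist readout: GloSensor cAMP luminescence, read after 15 min at room temperature. HEK-293-derived GP2 line carries PTHR1; compounds tested as a titration for 1 hr at 37C in presence of IBMX. M-PTH (1-15) served as control.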

[5] = system: Zika virus NS2B-NS3 protease (unlinked); assay: Optimization of GU AMC qHTS for Zika virus inhibitors: Unlinked NS2B-NS3 protease assay (AID 1347151); note: nearly all actives have a fitted effect of over 80% in size; note: potency is the fitted concentration of half-maximal effect
Summary of the method: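 Fluorescence gain (340/450 nm) over 15 min at room temperature, ~20% conversion, gave percent inhibition fitted to a 4-parameter Hill equation; enzyme was unlinked NS2B-NS3 (25 nM final), pH 8.0 Tris buffer.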

[6] = system: Zika virus NS2B-NS3 protease (linked construct); assay: Confirmatory screen NINDS AMC qHTS for Zika virus inhibitors (AID 1347152); note: potency is the fitted concentration of half-maximal effect; nearly all actives have a fitted effect of over 70% in size
Summary of the method: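 IC50s from 4-parameter Hill fits of percent inhibition, based on AMC fluorescence gain (340/450 nm) over 15 min with 10 microM Bz-Nle-KRR-AMC. Enzyme: 1 nM linked NS2B-NS3 in Tris-HCl pH 8.0; 15-min compound preincubation.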

[7] = system: Zika virus NS2B-NS3 protease (unlinked complex); assay: Confirmatory screen GU AMC qHTS for Zika virus inhibitors (AID 1347153);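 note: enzyme at 25 nM with substrate at 10 µM below its Km of 18.3 µM; potency is the fitted concentration of half-maximal effect; nearly all actives have a fitted effect of over 70% in size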
Summary of the method: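 Compounds were preincubated 15 min at room temperature with 25 nM noncovalent NS2B-NS3 protease at pH 8.0; AMC substrate added at 10 microM and 15-min fluorescence gain (340/450 nm) converted to percent inhibition, fitted 4-parameter.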

[8] = system: Zika virus NS2B-NS3 protease; assay: Primary screen GU AMC qHTS for Zika virus inhibitors (AID 1347154); note: nearly all actives have a fitted effect of over 70% in size; note: potency is the fitted concentration of half-maximal effect
Summary of the method: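 Fluorogenic AMC-substrate cleavage by noncovalent NS2B-NS3 protease complex (25 nM, pH 8.0 Tris buffer with Tween 20) followed for 15 minutes at room temperature (~20% conversion). Percent inhibition from ex340/em450 signal change, fitted by 4-parameter Hill equation.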

[9] = ZIKV-mCherry secondary qHTS for Zika virus inhibitors (AID 1347158); note: potency is the fitted concentration of half-maximal effect
Summary of the method: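 Vero, 5,000 cells/well, o/n 37 °C; cpd pin-transferred in DMSO; ZIKV-mCherry MOI 1, 48-72 h 37 °C; 32% PFA stock fix, Hoechst; imaged 10x DAPI/mCherry; mCherry+ threshold 450 RFU; % infection.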

[10] = Confirmatory screen NINDS Rhodamine qHTS for Zika virus inhibitors (AID 1347161); note: potency is the fitted concentration of half-maximal effect; nearly all actives have a fitted effect of over 60% in size
Summary of the method: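 Purified NS2B-NS3 protease with the NS2B hydrophilic domain joined by a flexible linker (25 nM) in 10 mM Tris-HCl pH 8.0, 0.01% Tween 20, preincubated 15 min at RT with compound; Rhodamine110 peptide substrate 1.5 µM; fluorescence change over 15 min; 4-parameter Hill fit.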

[11] = system: Zika virus NS2B-NS3 protease (linked); assay: 384 well plate NINDS AMC confirmatory qHTS for Zika virus inhibitors (AID 1347163);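 note: linked protease at 5 30 or 60 nM final depending on run; fluorescence of AMC released from Ac-VKTGKR-AMC peptide cleaved by the protease; top concentration of the series differs between compounds; 0% = no-inhibitor control and -100% = no-enzyme control; nearly all actives have a fitted effect of over 50% in size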
Summary of the method: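 Linked NS2B-NS3 protease (final 5 nM, 30 nM or 60 nM) was preincubated with compounds (final up to 1 mM) for ~15 minutes. Ac-VKTGKR-AMC substrate (final 30 microM) then reacted for 25 minutes at room temperature in the dark. Fluorescence (ex 355/em 460 nm) was normalized to no-enzyme and no-inhibitor controls.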

[12] = system: Zika virus NS2B-NS3 protease (linked construct); assay: 384 well plate NINDS Rhodamine confirmatory qHTS for Zika virus inhibitors (AID 1347164);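 note: fluorescence from protease cleavage of Ac-LKRR-rhodamine 110 substrate; top concentration of the series differs between compounds; plate controls were no-inhibitor control for no effect and no-enzyme control for full effect; nearly all actives have a fitted effect of over 65% in size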
Summary of the method: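 Fluorescence at 485/538 nm was measured 25 minutes after adding 10 microM Ac-LKRR-Rd substrate, in the dark at room temperature. The protease (5, 30 or 60 nM final) had been preincubated ~15 minutes with compound; aprotinin as control.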

[13] = HepG2 cells viability qHTS for Zika virus inhibitors (AID 1347168); note: % is set by controls: 0 for no effect and ±100 for the full control effect
Summary of the method: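 Compounds were tested in concentration series on cells grown in DMEM containing 4% FBS. After 24 to 48 hours, cellular ATP was measured by luminescence with CellTiter Glo.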

[14] = target: N-terminal Xaa-Pro-Lys N-methyltransferase 1 (Homo sapiens) (UniProt Q9BV86); assay: qHTS Assay for Inhibitors of N-terminal methyltransferase 1 (NTMT1): LOPAC validation of the NTMT1 SAHH-coupled ThioGlo3 Assay (AID 1347143);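 note: SAH from peptide methylation measured as thiol fluorescence via SAHH coupling and ThioGlo3; nearly all actives have a fitted effect of over 70% in size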; note: potency is the fitted concentration of half-maximal effect
N-terminal Xaa-Pro-Lys N-methyltransferase 1 (Homo sapiens), sequence (Q9BV86 whole entry, looked up): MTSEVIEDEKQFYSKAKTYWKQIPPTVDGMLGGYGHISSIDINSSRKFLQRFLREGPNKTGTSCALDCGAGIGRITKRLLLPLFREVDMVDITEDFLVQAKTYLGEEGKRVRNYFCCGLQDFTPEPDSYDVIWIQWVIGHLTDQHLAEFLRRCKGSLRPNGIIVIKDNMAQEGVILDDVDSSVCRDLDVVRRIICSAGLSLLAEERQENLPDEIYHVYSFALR
Summary of the method: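 Inhibition of NTMT1 methylation of peptide SPKRIA is followed by converting SAH with SAHH and labelling the released thiol with ThioGlo3. Plates are read at 340/450nm before and 30 min after reagent addition, both at room temperature.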

[15] = target: Lysine-specific demethylase 5B (Homo sapiens) (UniProt Q9UGL1); assay: Optimization screen for KDM5B Histone Demethylases FDH coupled qHTS against the LOPAC library (AID 1347166); conditions: KDM5B demethylation, FDH-coupled NADH fluorescence (FDH is formaldehyde dehydrogenase); at 57.5 µM (top of the series); note: 0% is about no effect
Lysine-specific demethylase 5B (Homo sapiens), sequence (Q9UGL1 whole entry, looked up): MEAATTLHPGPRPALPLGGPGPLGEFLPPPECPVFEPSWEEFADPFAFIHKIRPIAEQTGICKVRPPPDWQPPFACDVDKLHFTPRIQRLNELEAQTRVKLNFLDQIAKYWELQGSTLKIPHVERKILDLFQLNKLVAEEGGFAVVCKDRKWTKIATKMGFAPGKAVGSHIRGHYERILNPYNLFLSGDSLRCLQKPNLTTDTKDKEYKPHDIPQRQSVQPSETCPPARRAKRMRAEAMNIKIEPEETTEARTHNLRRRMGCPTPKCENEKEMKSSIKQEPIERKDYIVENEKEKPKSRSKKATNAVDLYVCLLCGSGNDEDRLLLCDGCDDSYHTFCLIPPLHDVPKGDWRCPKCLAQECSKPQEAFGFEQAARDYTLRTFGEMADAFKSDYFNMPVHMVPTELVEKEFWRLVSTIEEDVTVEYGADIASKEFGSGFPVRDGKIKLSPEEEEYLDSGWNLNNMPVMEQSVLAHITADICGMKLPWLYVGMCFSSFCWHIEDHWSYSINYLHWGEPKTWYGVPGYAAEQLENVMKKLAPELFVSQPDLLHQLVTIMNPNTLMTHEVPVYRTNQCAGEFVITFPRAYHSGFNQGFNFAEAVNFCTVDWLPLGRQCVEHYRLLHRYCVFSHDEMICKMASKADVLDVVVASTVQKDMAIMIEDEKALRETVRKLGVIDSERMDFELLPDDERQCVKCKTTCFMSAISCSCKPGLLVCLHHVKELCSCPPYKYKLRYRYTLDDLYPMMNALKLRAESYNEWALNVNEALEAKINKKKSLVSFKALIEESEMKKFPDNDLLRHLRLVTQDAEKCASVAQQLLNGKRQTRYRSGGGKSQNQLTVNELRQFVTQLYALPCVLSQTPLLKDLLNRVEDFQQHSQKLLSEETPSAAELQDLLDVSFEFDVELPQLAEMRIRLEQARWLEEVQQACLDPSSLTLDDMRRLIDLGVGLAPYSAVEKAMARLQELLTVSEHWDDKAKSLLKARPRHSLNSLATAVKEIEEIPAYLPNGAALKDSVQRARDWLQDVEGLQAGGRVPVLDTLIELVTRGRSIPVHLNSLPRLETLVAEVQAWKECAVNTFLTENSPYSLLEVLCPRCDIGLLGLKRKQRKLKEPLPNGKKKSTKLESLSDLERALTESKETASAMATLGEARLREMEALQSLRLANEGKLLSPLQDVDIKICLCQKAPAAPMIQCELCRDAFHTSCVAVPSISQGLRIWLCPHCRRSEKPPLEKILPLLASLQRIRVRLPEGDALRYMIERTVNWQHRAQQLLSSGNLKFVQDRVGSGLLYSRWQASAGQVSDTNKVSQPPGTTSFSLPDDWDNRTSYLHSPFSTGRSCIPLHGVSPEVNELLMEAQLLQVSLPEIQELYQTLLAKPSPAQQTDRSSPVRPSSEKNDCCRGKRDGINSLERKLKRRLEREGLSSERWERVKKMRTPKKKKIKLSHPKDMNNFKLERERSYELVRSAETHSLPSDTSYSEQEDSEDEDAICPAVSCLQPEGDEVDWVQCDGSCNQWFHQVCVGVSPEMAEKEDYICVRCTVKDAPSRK
Summary of the method: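 KDM5BDeltaAP (200nM final) preincubated 10 min with compound, then 12.5uM H3K4Me3, 25uM a-ketoglutarate, ascorbate, Fe(II), NAD+ and FDH added; 50mM HEPES pH 7.5, 0.01% Tween-20. NADH fluorescence (340/450 nm) change over 30 min, room temperature.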

[16] = Tertiary RLuc qRT-PCR qHTS assay for Zika virus inhibitors (AID 1347169); note: top concentration of the series differs between compounds; % is set by controls: 0 for no effect and ±100 for the full control effect; nearly all actives have a fitted effect of over 55% in size
Summary of the method: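 Orthogonal cell-based readout: luminescence measured 1-1.5 hrs after adding live-cell Renilla substrate to Vero cells that had been infected with ZIKV-RLuc (MOI 1-2) post-compound, incubated 48-72 hrs at 37 degrees C.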

C/C(=C\c1ccc(C(=O)O)cc1)c1ccc2c(c1)C(C)(C)CCC2(C)C
active: Potency [5] 10.6 µM | Potency [6] 24.1 µM | Potency [7] 24.1 µM | Potency [9] 7.94 µM | Potency [10] 1.56 µM
inactive: Potency [1] | outcome [2] | Potency [3] | Potency [4] | Potency [8] | Potency [11] | Potency [12] | outcome [13]

CC(=O)O[C@H]1CC2(C)[C@@H](C[C@@H](O)[C@H]3[C@@]4(C)CC[C@@H](O)[C@@H](C)[C@@H]4CC[C@@]32C)C1=C(CCC=C(C)C)C(=O)O (some centres undefined)
inactive: Potency [4] | Potency [14] | Potency [5] | activity, negative = inhibition [15] -4.8%

N#Cc1cc([N+](=O)[O-])c2sc(C(N)=O)[n+]([O-])c2c1
inactive: Potency [1] | Potency [3] | Potency [4] | Potency [5]

CC(=O)/C(C)=N/O
inactive: outcome [2] | Potency [4] | Potency [14] | Potency [5] | activity, negative = inhibition [15] -0.876%

COc1cc(CC(=O)O)ccc1O
inactive: outcome [2] | Potency [3] | Potency [4] | Potency [14] | Potency [8] | activity, negative = inhibition [15] -5.93%

O=c1ccc2c(OCCCCc3ccccc3)c3ccoc3cc2o1
inactive: Potency [1] | outcome [2] | Potency [3] | Potency [4]
active: Potency [5] 26.7 µM

CCC1(O)CC2CN(CCc3c([nH]c4ccccc34)[C@@](C(=O)OC)(c3cc4c(cc3OC)N(C)C3[C@]45CCN4CC=C[C@@](CC)([C@@H](OC(C)=O)[C@]3(O)C(=O)OC)[C@H]45)C2)C1 (some centres undefined)
inactive: Potency [4] | activity, negative = inhibition [15] -13.4%

N#Cc1cc2nc(O)c(O)nc2cc1[N+](=O)[O-]
inactive: Potency [1] | Potency [3] | Potency [4] | Potency [14] | Potency [5] | Potency [8] | activity, negative = inhibition [15] -14.6%

O=c1ccn([C@@H]2O[C@H](COP(=O)(O)OP(=O)(O)O)[C@@H](O)[C@H]2O)c(=O)[nH]1
inactive: Potency [1] | Potency [3] | Potency [4] | Potency [14] | Potency [5] | Potency [8] | activity, negative = inhibition [15] -0.701%

Cn1c(=O)c2[nH]c(-c3ccc(S(=O)(=O)O)cc3)nc2n(C)c1=O
active: Potency [14] 12.6 µM | Potency [6] 6.81 µM | Potency [8] 5.32 µM
inactive: Potency [3] | Potency [4] | Potency [5] | activity, negative = inhibition [15] 39.3% | outcome [13] | Potency [16]

Nc1nc2c(cnn2CCc2ccccc2)c2nc(-c3ccco3)nn12
active: Potency [5] 23.8 µM
inactive: outcome [2] | Potency [3] | Potency [4] | Potency [8]

COc1ccccc1N1CCN(CCCCNC(=O)c2ccc3ccccc3c2)CC1
inactive: Potency [1] | Potency [3] | Potency [4] | Potency [14] | Potency [5] | activity, negative = inhibition [15] -7.43%

O=S(=O)(c1cccc2c(Cl)cccc12)N1CCCNCC1
inactive: Potency [3] | Potency [4] | Potency [5] | Potency [8] | activity, negative = inhibition [15] 1.08%

Nc1ncnc2c1c(-c1ccc(Oc3ccccc3)cc1)cn2C1CCCC1
inactive: outcome [2] | Potency [4]
active: Potency [14] 79.4 µM | Potency [5] 23.8 µM

C[C@]12C=CC(=O)C=C1CC[C@@H]1C2=CC[C@]2(C)[C@@H](C(=O)CN3CCN(c4cc(N5CCCC5)nc(N5CCCC5)n4)CC3)CC[C@@H]12
inactive: Potency [1] | outcome [2] | Potency [3] | Potency [4] | Potency [5]

c1ccc(CN2CCC3(CCCc4ccccc43)CC2)cc1
inactive: Potency [1] | outcome [2] | Potency [3] | Potency [4] | activity, negative = inhibition [15] -0.246%
active: Potency [14] 50.1 µM

COc1ccc(NC(=O)c2ccc(-c3ccc(-c4noc(C)n4)cc3C)cc2)cc1N1CCN(C)CC1
inactive: outcome [2] | Potency [4] | Potency [14] | Potency [5] | Potency [8] | activity, negative = inhibition [15] -1.51%
